Screen size: about 420,000 compounds; about 64,000 (15%) were called active. Inconclusive results (about 27%) are left out. The call rests on the fitted dose curve; in most records, active means well fitted inhibition curve with a large enough effect; inconclusive means small, poorly fitted or top-dose-only effect; inactive means flat fitted curve, though single readings scatter. Not all results are given here.
Test: qHTS for Inhibitors of human tyrosyl-DNA phosphodiesterase 1 (TDP1): qHTS in cells in absence of CPT; further: nearly all actives have a fitted effect of over 55% in size
Settings: DT40 Tdp1-/- hTDP1 cells, no CPT, ATP luminescence, 48 h; activity change, negative = growth inhibition: at 46.2 µM (top of the series)
Method in brief: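 Chicken DT40 Tdp1-/- cells complemented with human TDP1, screened without camptothecin (DMSO vehicle only), 400 cells/well. Compounds pin-transferred, cells incubated at 37 °C for at least 48 hr. Growth read as ATP-dependent luminescence (CellTiter-Glo, 30 min at RT).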
On the % scale 0 is the no-effect control and ±100 the full control effect; potency means the concentration at half of the fitted maximal effect.

SMILES	Potency	activity change, negative = growth inhibition
Cc1ccc(C(=O)N(CC(=O)NC2CCCC2)c2ccc(F)cc2)s1	–	-24.1% (inactive)
Cc1ccc(S(=O)(=O)N(C)C)cc1NC(=O)c1ccc(-n2cncn2)c([N+](=O)[O-])c1	–	2.95% (inactive)
CCOC(=O)N1CCC(NC(=O)COc2cc(=O)n(C)c3ccccc23)CC1	–	-4.89% (inactive)
COc1cc(NS(=O)(=O)c2ccc3ccccc3c2)c2ncccc2c1	7.31 µM (active)	–
COc1ccc(-c2oc3ncnc(NCCCO)c3c2-c2ccc(OC)cc2)cc1	16.4 µM (active)	–
Cc1cc(=O)oc2c3c(cc(OCC(=O)N[C@H](C(=O)O)c4ccccc4)c12)OC(C)(C)CC3	–	-17.6% (inactive)
O=S(=O)(NN=C1CCCCCCC1)c1ccc(Br)cc1	–	-1.76% (inactive)
CC1CCc2c(sc3c2C2=NS(=O)(=O)CCN2C=N3)C1 (configuration not stated)	–	-10.8% (inactive)
COc1ccc(CCC(=O)OCC(=O)Nc2ccc(C)c(S(=O)(=O)N(C)C)c2)cc1	–	-4.58% (inactive)
O=S(=O)(c1ccccc1)c1nc(Cc2ccccc2)oc1N1CCOCC1	–	-22.2% (inactive)
O=C(NCc1ccccc1)C1CCN(S(=O)(=O)c2ccc3[nH]c(=O)ccc3c2)CC1	–	6.07% (inactive)
COc1ccc(NC(=O)CC2C(=O)NC3CCCCC3N2C(=O)c2ccc(F)cc2)cc1 (configuration not stated)	–	-19.5% (inactive)
Cc1ccc(NC(=O)CN2C(=O)NC(C)(c3ccc(Cl)cc3)C2=O)c(Br)c1 (configuration not stated)	–	-22.8% (inactive)
Cc1ccc(-c2nn(-c3ccccc3)cc2C(=O)NC2CCC(O)CC2)cc1 (configuration not stated)	–	-23.4% (inactive)
N#Cc1ccc(CSc2ncccn2)cc1	–	19.3% (inactive)
CCOC(=O)c1nnn(-c2nonc2-n2cccc2)c1CN1CCC(C(=O)OCC)CC1	18.4 µM (active)	–
S=C(Nc1ccc(Br)cc1Cl)NC1CCN(Cc2ccccc2)CC1	7.31 µM (active)	–
COc1ccc(-c2cn3nc(N4CCCC(C(=O)NCCCOC(C)C)C4)sc3n2)cc1 (configuration not stated)	18.4 µM (active)	–
CCC(C(=O)Nc1ncccn1)(C(F)(F)F)C(F)(F)F	–	-8.1% (inactive)
Nc1nnc2c(C(F)(F)F)nc3ccccc3n12	–	-21.9% (inactive)
Cc1cccc(CC(=O)N2CCN=C2SCc2ccc([N+](=O)[O-])cc2)c1	16.4 µM (active)	–
CCOC(=O)c1c(C)[nH]c(C)c1S(=O)(=O)N(C)CC(=O)Nc1ccccc1C	–	-10.7% (inactive)
Cc1ccc(S(=O)(=O)N2C[C@H]3C(=O)C[C@@H](c4cccc5ccccc45)N(S(=O)(=O)c4ccc(C)cc4)[C@H]3C[C@H]2c2ccc(Cl)cc2)cc1	–	-23.3% (inactive)
CCCCC[C@@H]1C=C(C(=O)OCC)[C@H](c2ccccc2)N1S(=O)(=O)c1ccc(C)cc1	10.3 µM (active)	–
CCN(CC)CCN(C)C(c1ccnc2ccccc12)c1nnnn1-c1ccc2c(c1)OCCO2 (configuration not stated)	18.4 µM (active)	–
Cn1cnnc1SCC(=O)NNC(=O)COc1ccc(Br)cc1	–	0.551% (inactive)

SMILES	Potency	activity change, negative = growth inhibition
O=C(Nc1nnc(Cc2ccc(Cl)cc2)s1)c1ccncc1	–	-9.95% (inactive)
COc1ccc(S(=O)(=O)N2CCN(c3cnccn3)CC2)cc1	–	-19.6% (inactive)
O=C(CCC1CCCC1)N=C1SC2CS(=O)(=O)CC2N1Cc1ccccc1 (configuration not stated)	–	1.24% (inactive)
O=C(CN1CCN(S(=O)(=O)c2ccc(Cl)s2)CC1)NCc1ccc(Cl)cc1	–	-29% (inactive)
Cc1ccc(CN2COc3cc(C)c4c(oc(=O)c5ccccc54)c3C2)cc1	–	-25.3% (inactive)
CCn1cc(C(=O)N2CCN(c3cc(Cl)ccc3C)CC2)c(=O)c2cc(S(=O)(=O)N3CCCC3)ccc21	25.9 µM (active)	–
CC(C)(C)Cc1c(C2CCCCC2)nc2ccc(Br)cn12	–	-19.5% (inactive)
Fc1ccccc1OCCSc1nc2ccccc2o1	–	-13.3% (inactive)
N#CCC(=O)NC(=O)NCC1CC1	–	-5.15% (inactive)
CC1CCN(c2ccc(C(=O)Nc3nnc(C4CC4)s3)cc2[N+](=O)[O-])CC1	–	-21.5% (inactive)
COc1cccc(C(=O)NNS(=O)(=O)c2ccc(F)cc2)c1	–	-10.6% (inactive)
COCCn1nnnc1C(c1cc2ccc(OC)cc2[nH]c1=O)N1CCc2ccccc2C1 (configuration not stated)	–	-20.4% (inactive)
COc1ccccc1CC(=O)Nc1ccc(S(=O)(=O)N2CCCC2)cc1	–	-1.81% (inactive)
CC(=O)C1(C)N(O)C(C)(C)C(c2cccs2)=[N+]1[O-] (configuration not stated)	–	1.43% (inactive)
Cc1nn(-c2ncccn2)c2c1C(=O)CC(C)(C)C2Br (configuration not stated)	20.6 µM (active)	–
CCC(CC)NC(=O)/C=C/c1cccc([N+](=O)[O-])c1	–	-26.5% (inactive)
CCc1ccc(CNC(=O)c2cc3c(=O)n(CC)c4ccccc4c3s2)cc1	29.1 µM (active)	–
Cc1onc(-c2ccccc2)c1-c1nnc(COC(=O)c2ccc(N(C)C)cc2)o1	20.6 µM (active)	–
Cc1cccc(C(C)C)c1NC(=O)COC(=O)C1CC(=O)N(Cc2ccccc2)C1 (configuration not stated)	–	-25.4% (inactive)
CCN(CC)CCCSc1nc2ccccc2s1	–	-17.6% (inactive)
COc1cccc(-n2c(N)cc(=O)nc2SCC(=O)Nc2cc(C)on2)c1	–	-20.8% (inactive)
CC1(C)OC(=O)C2=C(C[C@@H](C3CC3)O[C@H]2c2ccc(Cl)cc2)O1	–	-11.7% (inactive)
Cc1noc(C)c1S(=O)(=O)N(C)C[C@H]1Oc2ccc(NC(=O)C3CCCCC3)cc2C(=O)N([C@H](C)CO)C[C@@H]1C	–	-13.7% (inactive)
O=C(O)C#Cc1cccc2ccccc12	–	4.33% (inactive)
COCCn1cnc2c1c(=O)n(CC(=O)NN)c(=O)n2Cc1ccccc1	–	22% (inactive)
COc1cccc(NC(=O)CN(C)CC(=O)c2c(N)n(Cc3ccccc3)c(=O)n(C)c2=O)c1	–	5.98% (inactive)
